ASM inhibitor: Inhibitors of Secretory Acid Sphingomyelinase (S-ASM): qHTS; Sphingomyelin phosphodiesterase (Homo sapiens), P17405; placental ASM, HMU-PC fluorogenic substrate, 60 min; Potency, µM (series often up to 57.5 µM), without a hit: top-dose activity change, negative = inhibition, hits mostly inhibitors; 0.006% of 340,000 active; also: potency is read from the fitted curve at half-maximal effect
Target sequence (P17405 47-631 limits assumed): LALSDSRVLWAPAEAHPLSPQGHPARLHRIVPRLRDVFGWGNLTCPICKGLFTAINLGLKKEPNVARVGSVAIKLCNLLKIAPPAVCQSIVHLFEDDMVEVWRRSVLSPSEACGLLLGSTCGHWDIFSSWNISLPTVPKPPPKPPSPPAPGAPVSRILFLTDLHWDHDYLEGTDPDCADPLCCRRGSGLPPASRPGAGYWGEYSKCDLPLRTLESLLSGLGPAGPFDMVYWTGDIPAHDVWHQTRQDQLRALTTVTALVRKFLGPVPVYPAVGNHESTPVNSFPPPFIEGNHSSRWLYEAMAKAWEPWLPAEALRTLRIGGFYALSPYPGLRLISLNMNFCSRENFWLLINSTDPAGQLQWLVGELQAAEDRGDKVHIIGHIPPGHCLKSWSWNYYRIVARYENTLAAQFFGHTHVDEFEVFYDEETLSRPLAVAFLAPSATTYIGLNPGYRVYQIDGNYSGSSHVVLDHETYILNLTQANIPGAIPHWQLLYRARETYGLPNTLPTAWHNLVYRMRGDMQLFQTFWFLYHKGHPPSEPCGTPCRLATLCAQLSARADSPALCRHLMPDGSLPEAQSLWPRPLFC
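Steps: dispense placental human ASM, pin compound, wait 10 min at room temperature, add HMU-PC0 substrate at 9 uM final, incubate 60 min at 37 °C, add stop solution raising pH to 10, read fluorescence.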
IL-1B inflam inh: qHTS for Inhibitors of Inflammasome Signaling: IL-1-beta AlphaLISA Primary Screen; activity change, % at 57.5 µM; AID 743279, 2014; THP-1 LPS/ATP IL-1B secretion, AlphaLISA, 16 h; active compounds read low; 4.7% of 360,000 active; in the data active = activity change below about -50%; inconclusive = mostly about -30% to -49%; also: % is scaled to controls: 0 for no effect and ±100 for the full control effect
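THP-1 cells pretreated 1 hr with compounds (up to 57.5 uM final), then stimulated with LPS (250 ng/mL final) plus ATP (1.25 mM final); secreted IL-1B measured by AlphaLISA after 16 hr, decreased signal indicating inhibition.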
TGFb inhibitor: qHTS for Inhibitors of TGF-b; Potency, µM (highest dose often 46.1 µM), for the others: top-dose activity, negative = inhibition, most hits filed as inhibitors; HepG2 CAGA-GFP TGF-b/SMAD3 reporter, GFP fluorescence, 18 h; TGF-beta stimulated, 500 pg/mL final; 1.2% of 410,000 active; also: potency is read from the fitted curve at half-maximal effect; % is scaled to controls: 0 for no effect and ±100 for the full control effect; nearly all actives have a fitted effect of over 65% in size
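Per well, imaged GFP fluorescence of HEPG2 CAGA-GFP cells gives the signal; cells get compound, then TGF-beta (500 pg/mL final), 18 h at 37 degrees C; %Activity versus -TGF-beta and +DMSO controls.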
HepG2 tox: qHTS for Inhibitors of TGF-b: Cytotox Counterscreen | HepG2 CAGA-GFP viability, ATP luminescence, 18 h | 0.76% of 410,000 active | AID 588856, 2011 | Potency, µM (doses to about 46.1 µM), for the others: at the top dose activity change, negative = cytotoxicity, hits mostly cytotoxic; also: potency is read from the fitted curve at half-maximal effect
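HepG2 CAGA-GFP cells (1000/well, DMEM with 1% FBS) received compound, then TGF-beta at 500 pg/mL final, and were incubated 18 hours at 37 degrees C. Viability was read by CellTiter-Glo luminescence. Media-only wells were set as complete cell-killing and DMSO as no toxicity.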
TDP1 cell noCPT: qHTS for Inhibitors of human tyrosyl-DNA phosphodiesterase 1 (TDP1): qHTS in cells in absence of CPT | DT40 Tdp1-/- hTDP1 cells, no CPT, ATP luminescence, 48 h | Potency, µM (titrated, usually from 46.2 µM), inactives show top-dose activity change, negative = growth inhibition, actives largely listed as inhibitors | 15% of 420,000 active; also: potency is read from the fitted curve at half-maximal effect; % is scaled to controls: 0 for no effect and ±100 for the full control effect; nearly all actives have a fitted effect of over 55% in size
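Growth kinetics read by CellTiter-Glo luminescence after ≥48 hr at 37 °C. Cells: DT40 Tdp1-/- stably carrying human TDP1, 400 per well, compound exposure in the absence of CPT (DMSO vehicle).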
TDP1 cell CPT: qHTS for Inhibitors of human tyrosyl-DNA phosphodiesterase 1 (TDP1): qHTS in cells in presence of CPT; AID 686979, 2013; Potency, µM (titrated, usually from 46.2 µM), for the others: at the top dose activity change, negative = growth inhibition, usual class: inhibitors; chicken DT40 Tdp1-/-;hTDP1 cells + 20 nM CPT, ATP luminescence, 48 h; 12% of 420,000 active; also: potency is read from the fitted curve at half-maximal effect; % is scaled to controls: 0 for no effect and ±100 for the full control effect; nearly all actives have a fitted effect of over 55% in size
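Chicken DT40 Tdp1-/- cells complemented with human TDP1, 400 cells/well, exposed to compounds plus 20 nM camptothecin for at least 48 h at 37 C; viability read as ATP content by CellTiter-Glo luminescence.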
Starred values were filed as active, the others as inactive; u = inconclusive; x = no result shown. Sampled rows, rich in hits. Any-hit rate of the full collection: about 19%. Unless noted, calls follow the shape of the dose curve; as a rule, active = well fitted curve in the direction sought with a large enough effect; inconclusive = small, poorly fitted or top-dose-only effect, or another doubt; inactive = no such curve, though single readings can be large; an effect the other way counts as inactive or inconclusive.

SMILES | ASM inhibitor | IL-1B inflam inh | TGFb inhibitor | HepG2 tox | TDP1 cell noCPT | TDP1 cell CPT
COc1ccc(S(=O)(=O)N2CCCCCC2)cc1NS(=O)(=O)c1cc(C(=O)O)cc(C)c1C | 7% | 28 | 12% | 22% | 18% | 5%
Cc1c(C(=O)N(C)C)sc2c1c(=O)n(-c1ccc(Cl)cc1)c(=O)n2CC(=O)C(C)(C)C | x | x | u | -4% | u | -19%
COc1ccc(C(C(=O)NC(C)(C)C)n2c(=O)c(-c3cc4ccccc4[nH]3)nc3ccccc32)cc1 (stereo unspecified) | x | -7 | x | x | u | u
Cc1cc(N/N=C/c2cccc([N+](=O)[O-])c2)nc(-n2nc(C)cc2C)n1 | -1% | 12 | 1% | -16% | 3.7µM* | 4.1µM*
CCOc1ccc(NC(=O)CC2C(=O)N(c3ccc(F)cc3)C(=O)N2CCc2sccc2C)cc1 (stereo unspecified) | x | x | u | -19% | 23µM* | -111%
COc1cc(Nc2nc3c(N)cc(C(F)(F)F)cc3nc2-c2ccccc2)cc(OC)c1OC | -22% | 7 | 0% | 1% | 13µM* | u
Oc1ccccc1C1C=C(c2ccc3c(c2)OCO3)NC(c2cccc(Br)c2)N1 (stereo unspecified) | x | x | u | -93% | x | x
CC(=O)Nc1ccc(C(=O)Nc2cccc(-c3cnc4ccccc4n3)c2)cc1 | -4% | 20 | u | 7% | u | -15%
CC(=O)c1cc2c(cc1NC(=O)c1c(C)nn(-c3ccc(C)cc3)c1-n1cccc1)OCO2 | x | x | -18% | -18% | -2% | -2%
CCC(C)c1ccc(NC(=O)c2[nH]c(C)c(C(C)=O)c2C)cc1 (stereo unspecified) | -23% | -15 | -14% | -8% | u | u
C[C@]12CCC(=O)C=C1CCC1C2C(O)C[C@]2(C)C1CC[C@]2(O)C(=O)CO (stereo partly specified) | x | x | x | x | -14% | 0%
O=S(=O)(c1ccc(-c2csc(Nc3ccc(F)cc3)n2)cc1)N1CCCC1 | 15% | 1 | u | -41% | 12µM* | 12µM*
Cc1ccccc1OCC(=O)NCC(=O)OCc1cccc2ccccc12 | x | x | -3% | -1% | 0% | -13%
CCN(CC)C(=O)c1ccc(/C=C/c2c[nH]c3ccccc23)[n+](C)c1 | -26% | 5 | 45% | 6% | u | -25%
C=C1C=C(C(F)F)n2ncc(C(=O)N3CCN(c4ccccc4)CC3)c2N1 | x | x | 5% | 2% | u | 11µM*
O=C(C=Cc1ccccc1)CC(c1ccccc1)N1CCOCC1 (stereo unspecified) | -5% | -98* | u | 13µM* | 3.3µM* | 4.1µM*
COc1ccc(NC(=O)CN(C)C(=O)/C=C/c2cn(-c3ccccc3)nc2-c2ccc(F)cc2)cc1 | x | -21 | 3% | -1% | 23µM* | u
Cc1cccc(N2CCN(C(=O)C3CCCN(C(=O)c4cc5sccc5n4C)C3)CC2)c1C (stereo unspecified) | x | x | u | -30% | 23µM* | 23µM*
Cc1[nH]c(-c2ccccn2)nc(=S)c1Cl | -4% | x | -19% | -124% | u | 10µM*
Cn1c(SCC(=O)N2CCOCC2)nc2sc3c(c2c1=O)CCCC3 | -4% | -4 | -15% | 4% | 23µM* | 9.2µM*
O=S(=O)(c1ccccc1)N1CCCC1c1cccs1 (stereo unspecified) | 3% | 42 | -4% | -20% | 12µM* | u
Cc1ccc(NC(=O)CN(C(=O)N2CCN(C)CC2)S(=O)(=O)c2ccc(C)cc2)cc1 | 2% | -14 | 26% | 2% | -5% | -7%
CCCn1c(N)c(C(=O)CSc2nnc(Cc3ccccc3)o2)c(=O)n(C)c1=O | -2% | 79 | -12% | -37% | 23µM* | u
O=C(CCc1nnc(CCC2CCCCC2)o1)NCCn1cccn1 | 0% | -5 | -2% | 1% | 14% | 3%
CCc1cc2c(=O)c(-c3ccc4c(c3)OCCO4)coc2cc1OC(=O)c1ccco1 | -3% | -15 | 3% | 0% | 21µM* | u
Cc1ccccc1OCC(=O)NNC(=S)NC(=O)c1ccccc1[N+](=O)[O-] | 1% | 16 | 0% | 5% | u | -93%
Cc1oc(-c2ccccc2F)nc1CN1CCC(C(=O)NCCC2=CCCCC2)CC1 | 1% | -13 | -9% | -2% | 23µM* | u
CC(C)(C)NC(=O)C(c1ccncc1)n1c(=O)c(-c2cc3ccccc3[nH]2)nc2ccccc21 (stereo unspecified) | x | -123* | x | x | 16µM* | 23µM*
Cc1cccc(NC(=O)CSCC(=O)Nc2cc(Cl)ccc2N2CCOCC2)c1 | -4% | -1 | 0% | -7% | u | u
Cc1ncc([N+](=O)[O-])n1CC(=O)Nc1ccc2c(c1)OCO2 | 0% | 2 | -4% | 3% | 13% | 5%
